Source: PubChem BioAssay
Only some compounds are listed: those with a hit (about 6.2% of all), similar ones and a draw of the others.
Marburg entry inh: qHTS for inhibitors of binding or entry into cells for Marburg Virus; Marburg virus pseudotyped entry inhibition, cell reporter; Potency, µM (series often up to 37.8 µM), actives largely listed as inhibitors; 1.8% of 300,000 active; AID 540276, 2011; calls by dose curve; tested in HEK293 cells
Lassa entry inh: qHTS for Inhibitors of binding or entry into cells for Lassa Virus; Lassa virus pseudotype entry inhibition, cell reporter; 1.2% of 300,000 active; Potency, µM (highest dose often 37.9 µM), hits mostly inhibitors; calls by dose curve; tested in HEK293 cells; also: nearly all actives have a fitted effect of over 50% in size
HCMV antiviral: qHTS Assay for inhibitors of the human cytomegalovirus (HCMV); HFF cells, HCMV-luciferase reporter, 72 h; stronger effect = lower value; activity change, negative = inhibition, % at 57.5 µM; 4.5% of 410,000 active; AID 1259415, 2018; in the data active = activity change below about -60%; inconclusive = no clear call, values can overlap the other calls; inactive = above about -39%
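Compounds were evaluated in HFFs infected with an HCMV luciferase reporter virus (MOI 1 PFU/cell). Luciferase in lysates collected 72 h post infection served as the replication measure.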
FMDV antiviral: High Throughput Screening for Foot and Mouth Disease Virus Antivirals; FMDV antiviral cell-based qHTS; AID 1159524, 2015; Potency, µM (highest dose often 57.9 µM), usual class: inhibitors; 1.2% of 410,000 active; calls by dose curve; tested in HEK293T cells; also: read-out not given here; nearly all actives have a fitted effect of over 45% in size
Of the large screens only hits and unclear results are named; the others gave an inactive call.

CCO[C@@H]1c2c(ccc3ccc(=O)oc23)OC(C)(C)[C@@H]1O	none (no result: Marburg entry inh, Lassa entry inh)
C=CCN1C(c2ccc(OCC)cc2)=CS/C1=C(\C#N)c1nnc2n1CCCCC2	Marburg entry inh inconclusive, Lassa entry inh inconclusive, HCMV antiviral -60, FMDV antiviral inconclusive
CCOC(=O)c1sc2nc(-c3cccnc3)ccc2c1N	Marburg entry inh inconclusive, Lassa entry inh 6.3µM
COc1ccc(C(CNC(=O)C(CCSC)NC(=O)c2ccccc2OC)N2CCCCC2)cc1 (stereo unspecified)	none
COc1ncnc2c1sc1nc(-c3ccccc3)c3c(c12)CCCC3	HCMV antiviral inconclusive (no result: Marburg entry inh, Lassa entry inh)
COc1c(O)ccc(C2NC(=O)NC(C)=C2C(=O)Nc2ccccc2C)c1[N+](=O)[O-] (stereo unspecified)	HCMV antiviral -63
CCOc1ccc(NC(=O)N2CCC(CN3CCC(C)CC3)CC2)cc1	none (no result: Marburg entry inh)
COc1ccc(-c2nc3n(n2)C(c2cccc(C)c2)C(C(N)=O)=C(C)N3)cc1OC (stereo unspecified)	none
CCc1ccc(NC(=O)C2CCN(S(=O)(=O)c3c(C)noc3/C=C/c3ccco3)CC2)cc1	HCMV antiviral inconclusive, FMDV antiviral inconclusive
C=C(C)CNC(=S)N/N=C/c1ccco1	Marburg entry inh inconclusive, HCMV antiviral -61
Cc1cc(C)cc(NC(=S)/C(=C(\[O-])c2ccc(Cl)cc2Cl)[n+]2ccccc2)c1	none (no result: Marburg entry inh, Lassa entry inh)
CC(C)COC(=S)Nc1ccccc1	Lassa entry inh inconclusive
CCC(=O)N1CCc2cc(Br)cc(S(=O)(=O)NCc3ccccc3)c21	none
COc1ccc(-c2oc3ccccc3c(=O)c2O)cc1OC	none (no result: Marburg entry inh, Lassa entry inh, HCMV antiviral)
C=C1CC[C@@H]2[C@](C)(CO)[C@H](O)CC[C@@]2(C)[C@@H]1C/C=C1/C(=O)OCC1O (stereo partly specified)	HCMV antiviral -77, FMDV antiviral inconclusive (no result: Marburg entry inh, Lassa entry inh)
Cc1ccc2nc(SCC(=O)c3ccccc3)nc(=O)n2c1	Marburg entry inh inconclusive, Lassa entry inh 10µM
CCOC(=O)C1=C(c2ccccc2)Nc2ncnn2C1c1cccc(O)c1 (stereo unspecified)	none (no result: Lassa entry inh)
Oc1ccc(/C=C/c2cc(O)cc(O)c2)cc1	Marburg entry inh 3.2µM, Lassa entry inh 7.3µM, FMDV antiviral inconclusive
COc1ccccc1N1CCN(C(=O)CSc2nnc3n2C(C)(C)Cc2ccccc2-3)CC1	Marburg entry inh inconclusive, Lassa entry inh inconclusive, HCMV antiviral -92, FMDV antiviral 16µM
Cc1ccc(Cn2cnc3sc4c(c3c2=O)CCC4)c(C)c1	none
Cc1ccc(N2CCN(S(=O)(=O)N3CCOCC3)CC2)cc1C	none
NC(Cc1ccccc1)c1csc(NC(=O)Nc2ccccc2Oc2ccccc2)n1 (stereo unspecified)	HCMV antiviral inconclusive (no result: Marburg entry inh, Lassa entry inh)
COc1ccc(NC(=O)CSC2=Nc3ccccc3C3=NC(CCC(=O)NCCc4ccccc4)C(=O)N23)cc1 (stereo unspecified)	none (no result: Marburg entry inh)
CNC(=S)NC1CC2CCCC(C1)N2Cc1ccc(C)cc1 (stereo unspecified)	Marburg entry inh 4.6µM
Cc1ccc(C(=O)N/C(=C\c2ccc(-c3cccc([N+](=O)[O-])c3)o2)C(=O)NCCCN2CCOCC2)cc1	HCMV antiviral -62 (no result: Marburg entry inh, Lassa entry inh)
COc1nc(N2CCOCC2)nc(C)c1[N+](=O)[O-]	none
COc1ccc(C(=O)N2CCN(Cc3cc(OC)c(O)c(OC)c3)CC2)cc1OC	none (no result: FMDV antiviral)
COc1ccccc1N1CCN(C(=O)c2cccc3c(=O)c(C)c(-c4ccccc4)oc23)CC1	HCMV antiviral -66 (no result: Lassa entry inh)
CCOC(=O)Cc1ncccc1C(=O)Nc1ccc(Oc2ccccc2)cc1	Marburg entry inh inconclusive, HCMV antiviral -98
O=C(c1cccc(F)c1)N1CCC2(CC1)CN(Cc1ccccc1)C2	none (no result: Marburg entry inh, Lassa entry inh, HCMV antiviral)
Cc1cc(C)c2cc(CN(CC3CCCO3)C(=S)NCc3ccco3)c(=O)[nH]c2c1 (stereo unspecified)	HCMV antiviral inconclusive
COc1ccc(NS(=O)(=O)c2cc(NC(=O)C3CCCO3)ccc2N2CCCCC2)cc1 (stereo unspecified)	Marburg entry inh inconclusive, Lassa entry inh inconclusive, HCMV antiviral -64
CCc1ccc(CNC(=O)c2cc(-c3ccc(Cl)s3)nc3ccccc23)cc1	none
CN=c1scc(-c2ccco2)n1/N=C/c1ccc(O)c(O)c1	Marburg entry inh inconclusive, Lassa entry inh inconclusive, FMDV antiviral 14.1µM
COc1cccc(NS(=O)(=O)c2c(C)n(C)c(=O)n(C)c2=O)c1	HCMV antiviral -70 (no result: Marburg entry inh, Lassa entry inh)
N#Cc1ccsc1NC(=O)CSc1ncnc2ccccc12	FMDV antiviral inconclusive
CCOC(=O)C1=C(c2ccccc2)NC(=O)NC1c1ccc(O)c(OCC)c1 (stereo unspecified)	none
O=C(/C=C/c1cccc(F)c1)N(c1ccccn1)C1CCCCC1	none (no result: Lassa entry inh)
COc1ccc(-c2c[n+](CC(=O)OC3CC(C)CCC3C(C)C)c3n2CCC3)cc1 (stereo unspecified)	HCMV antiviral -100, FMDV antiviral 13µM (no result: Marburg entry inh, Lassa entry inh)
